# Compounds with a hit are over-represented: about 19% of the library has one in this group of screens.
# TDP1 cell noCPT: qHTS for Inhibitors of human tyrosyl-DNA phosphodiesterase 1 (TDP1): qHTS in cells in absence of CPT; Potency, µM (titrated, usually from 46.2 µM), hits mostly inhibitors; hit rate 15% among 420,000; AID 686978, 2013; DT40 Tdp1-/- hTDP1 cells, no CPT, ATP luminescence, 48 h; further: nearly all actives have a fitted effect of over 55% in size
#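 Luminescent ATP content (CellTiter-Glo) served as the growth readout. Knockout chicken DT40 cells expressing human TDP1 were exposed to compounds without camptothecin for a minimum 48 hr at 37 °C.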
# MCF10A rereplic: DNA re-replication induction in MCF 10a cells. MCF 10A DNA re-replication, Hoechst nuclear intensity, 48 h. Potency, µM (highest dose often 46.1 µM), most hits filed as activators. hit rate 2.9% among 350,000. AID 624296; further: nearly all actives have a fitted effect of over 50% in size
# IL-1B inflam inh: blocks inflammasome-driven IL-1 beta release | activity change, % at 57.5 µM | hit rate 4.7% among 360,000 | THP-1 LPS/ATP IL-1B secretion, AlphaLISA, 16 h; stronger effect = lower value | AID 743279; in the data active means activity change below about -50%; inconclusive means mostly about -30% to -49%
#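 THP-1 cells pretreated 1 hr with compounds (up to 57.5 uM final), then stimulated with LPS (250 ng/mL final) plus ATP (1.25 mM final); secreted IL-1B measured by AlphaLISA after 16 hr, decreased signal indicating inhibition.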
# SW480 rereplic: DNA re-replication induction in SW480 cells; SW480 DNA re-replication, Hoechst DNA content imaging, 48 h; Potency, µM (doses to about 46.1 µM), usual class: activators; hit rate 1.8% among 340,000; AID 624297; further: nearly all actives have a fitted effect of over 55% in size
#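 Hoechst fluorescence of nuclei (405 nm excitation, 500-530 nm emission) measured by plate-scanning imager after 48 hr compound exposure at 37 C; re-replication scored as increased number of nuclei with elevated intensity.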
# BCR signal inh: blocks chronic active B-cell receptor signaling; ABC-DLBCL IkBa-CBG/CBR reporter, luminescence ratio, 4 h; Potency, µM (series often up to 46.1 µM), hits mostly inhibitors; hit rate 0.05% among 340,000; AID 493014; active means well fitted inhibition curve with a large enough effect in the signal ratio, with a control signal flat, not every such curve was filed as active; inconclusive means small, poorly fitted or top-dose-only effect, or effect the other way, or a change in a side signal; the % refers to the signal ratio
#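 Cell line TMD8 (human ABC DLBCL), stably expressing tet-inducible CBG68-IkBa fusion and CBR; IMDM/0.5% FBS; cpd up to 46 uM; dox induction, 4 h, 37C/5% CO2; dual luminescence; green/red ratio; MG132 control.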
# DT40 TDP1 CPT: growth inhibition of DT40 Tdp1-/-;hTDP1 cells with camptothecin (screen for TDP1 inhibitors); chicken DT40 Tdp1-/-;hTDP1 cells + 20 nM CPT, ATP luminescence, 48 h; AID 686979; Potency, µM (top dose mostly 46.2 µM), usual class: inhibitors; hit rate 12% among 420,000; further: nearly all actives have a fitted effect of over 55% in size
#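 Chicken DT40 Tdp1-/- cells complemented with human TDP1, 400 cells/well, exposed to compounds plus 20 nM camptothecin for at least 48 h at 37 C; viability read as ATP content by CellTiter-Glo luminescence.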
# Hits are given with their value; n = inactive; u = inconclusive; x = no result shown. Unless noted, the call rests on the fitted dose curve; in most records, active means well fitted curve in the direction sought with a large enough effect; inconclusive means small, poorly fitted or top-dose-only effect, or another doubt; inactive means no such curve, though single readings can be large; an effect the other way counts as inactive or inconclusive.
SMILES,TDP1 cell noCPT,MCF10A rereplic,IL-1B inflam inh,SW480 rereplic,BCR signal inh,DT40 TDP1 CPT
CC1(C)O[C@@H]1COc1c2ccoc2cc2oc(=O)ccc12,18.4µM,n,n,n,u,11.6µM
Cc1cc(C)c(NC(=O)c2cccc3c2C(=O)N(C2CCCCC2)C3)c(C)c1,16µM,u,n,n,u,u
CC(C)Cn1c(N)c(C(=O)COC(=O)c2ccncc2)c(=O)n(C)c1=O,u,n,n,n,u,n
CSCCC(NC(=O)c1ccccc1)C(=O)N1CCN(C(c2ccccc2)c2ccccc2)CC1 (stereo not drawn),u,u,n,n,n,u
CSc1ccccc1NC(=O)CN1CCN(S(=O)(=O)c2ccccc2[N+](=O)[O-])CC1,n,n,n,n,u,n
CC(C)(C)OC(=O)NCc1ccc(NC(=O)c2nc[nH]c2C(=O)NCCCCCCNC(=O)c2[nH]cnc2C(=O)Nc2ccc(CNC(=O)OC(C)(C)C)cc2)cc1,5.8µM,u,n,n,n,5.8µM
CC(=O)n1cc(N(C(=O)CCl)c2ccccc2)c2ccccc21,0.58µM,16µM,-92,1.6µM,u,0.65µM
Cc1cccc(NC(=O)CC2C(=O)NCCN2C(=S)Nc2ccccc2)c1 (stereo not drawn),n,16µM,-61,n,n,n
CCc1ccc(C(O)c2ncc(-c3cccc4ccccc34)[nH]2)cc1 (stereo not drawn),16µM,x,n,x,x,u
CCOc1ccccc1OCCCC(=O)N(CC)CC(=O)Nc1c(F)cccc1F,n,n,n,n,n,n
Cc1ccc(C2NC(=O)c3c(sc(C)c3C)N2)c(O)c1 (stereo not drawn),n,u,n,21µM,u,n
O=C(CCn1cnc2ccccc21)N/N=C/C=C/c1ccccc1,n,n,n,n,n,n
CCOC(=O)C1CCCN(C(=O)c2cc(COc3ccc(C)nc3)on2)C1 (stereo not drawn),u,n,n,u,n,u
Cc1nc2ccccn2c1C(=O)CSc1ccccc1Cl,16µM,n,n,n,n,16µM
Fc1ccc(C2CCCCN2Cc2nc(CC3CC3)no2)cc1 (stereo not drawn),u,n,n,n,u,n
CCS(=O)(=O)N1CCC(c2nc(-c3ccc(C(F)(F)F)cc3)no2)CC1,14.1µM,n,n,n,n,8.91µM
CC(=O)c1cc(-c2ccccc2)n(CC(=O)N2CCN(C3CCCC3)CC2)c1C,23µM,n,n,n,n,u
CC(=O)NC(c1cccc(F)c1)c1nc(-c2cc3ccccc3o2)cs1 (stereo not drawn),21µM,x,n,x,x,u
Cc1cccc(C(c2c(C)nn(-c3ccccc3)c2N)c2c(C)nn(-c3ccccc3)c2N)c1,n,n,n,n,n,n
c1ccc2c(CCNc3ncnc4nc[nH]c34)cccc2c1,18.4µM,u,n,n,u,23.1µM
CCn1cc(CN2CCCC(C(=O)Nc3cccc(-c4cc5ccccc5[nH]4)c3)C2)c(C)n1 (stereo not drawn),u,u,-53.4,u,u,23.1µM
CCCNC(=O)N1CCN(S(=O)(=O)c2ccc3c(c2)OCCO3)CC1,n,n,n,n,n,n
COc1cccc(-c2ncc3ccccc3c2COC(=O)c2ccco2)c1,u,n,n,n,u,u
COc1ccc(-c2cc(-c3ccc(OC)cc3)[nH]n2)cc1,u,u,n,n,u,u
CC1(C)CC(=O)C=C(c2ccc(COC(=O)Cc3ccccc3)cc2)C1=O,n,x,n,x,x,n
SMILES,TDP1 cell noCPT,MCF10A rereplic,IL-1B inflam inh,SW480 rereplic,BCR signal inh,DT40 TDP1 CPT
CCCCN(CCCC)c1nc(OC)nc(-n2nnc(C(C)=O)c2C)n1,u,u,n,n,u,23.1µM
CO[C@H]1C[C@@H]2CC[C@@H](C)[C@@](O)(O2)C(=O)C(=O)N2CCCC[C@H]2C(=O)O[C@H]([C@H](C)C[C@@H]2CC[C@@H](O)[C@H](OC)C2)CC(=O)[C@H](C)/C=C(/C)[C@@H](O)[C@@H](OC)C(=O)[C@H](C)C[C@H](C)C=C/C=C\C=C/1C,u,x,x,x,x,4µM
Cc1ccc(Cn2cccc2C2=NC(C)(C)CO2)cc1,n,x,x,x,x,n
O=C(CSc1ccc(-c2cccc([N+](=O)[O-])c2)nn1)N1CCCCCC1,u,n,-54,n,n,u
Cc1c(-c2ccccc2)nc2c(Cl)cccc2c1C(=O)OCC(=O)c1ccc(F)cc1,5.8µM,x,x,x,x,u
COc1ccc(-c2ccc(C#N)c(SCC(=O)Nc3sc4c(c3C#N)CCC4)n2)cc1,u,u,n,3.3µM,n,n
COc1cccc(CN2CCN(C(=O)c3cccc4ccccc34)CC2)c1OC,u,n,-76.6,n,u,n
CNc1cc(CSc2ccc(Cl)cc2)nc(C)n1,u,n,n,5.17µM,u,u
CC(C(=O)N(C)Cc1cccc(F)c1)N1CCN(S(=O)(=O)c2ccc3c(c2)OCCCO3)CC1 (stereo not drawn),u,n,-59.0,n,n,u
COc1cccc(Cn2c(=O)sc3ccccc3c2=O)c1,n,n,n,u,u,n
CN(C)c1ncc2nc(-c3ccccc3)c(=O)n(Cc3cccs3)c2n1,n,x,x,x,x,n
COc1ccccc1CN1CCCC2(CCN(C(=O)c3cccc(F)c3)CC2)C1,n,x,x,x,x,n
CCOC(=O)c1c(NC(=O)Nc2cccc(Cl)c2)sc(C)c1C,u,n,n,n,u,n
Cc1cc(/C=N/NC(=O)c2ccncc2)c(C)n1-c1ccccc1,n,n,n,n,n,n
COc1cc(-n2c(N)c(C(=O)NCc3ccco3)c3nc4ccccc4nc32)cc(OC)c1OC,u,9.2µM,n,11.6µM,u,u
C[C@@H](CNC1CCCCC1)OC(=O)c1ccccc1,x,n,x,n,x,x
COc1cc2c(cc1OC)CN(CC(=O)Nc1ccccc1C(=O)NCc1ccccc1)CC2,14.6µM,u,n,n,n,29.1µM
COC(=O)c1c(NC(NC(=O)c2ccccc2)(C(F)(F)F)C(F)(F)F)sc2c1CCN(C)C2,u,u,n,0.52µM,n,u
CCc1ccc(CNC(=O)Cc2ccc(NC(=O)N3CCSc4ncccc43)cc2)cc1,23µM,x,x,x,x,26µM
Cc1ccc(-c2nnc(Nc3ccccc3)c3ccccc23)cc1S(=O)(=O)N1CCOCC1,u,x,x,x,x,n
